# Compound activity (PubChem BioAssay)
# Hits are enriched below; roughly 3% of the tested compounds scored in any of these assays.
# DRD3 agonist – D3 dopamine receptor (human) agonism; P35462; D3R DiscoveRx beta-arrestin cells, luminescence, 90 min; max activation, %; 0.58% of 410,000 active; in the data active = max activation above about 30%; also: 0% is about no effect
# Target sequence (P35462 whole entry, looked up): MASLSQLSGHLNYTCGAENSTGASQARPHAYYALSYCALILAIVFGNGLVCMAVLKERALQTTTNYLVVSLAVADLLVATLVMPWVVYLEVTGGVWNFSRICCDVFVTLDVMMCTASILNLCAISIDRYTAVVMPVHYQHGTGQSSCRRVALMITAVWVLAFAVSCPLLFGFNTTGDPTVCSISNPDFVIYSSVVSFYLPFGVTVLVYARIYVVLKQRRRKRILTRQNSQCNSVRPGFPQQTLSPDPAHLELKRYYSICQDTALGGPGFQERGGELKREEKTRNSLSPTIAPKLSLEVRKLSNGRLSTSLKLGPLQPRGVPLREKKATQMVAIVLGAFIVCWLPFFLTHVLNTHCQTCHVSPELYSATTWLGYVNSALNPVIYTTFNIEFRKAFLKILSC
#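 Cells at 1500/well, incubated overnight, then treated with pinned compounds (dopamine as control) for 90 min at 37 degrees C. DiscoveRx reagent added for 30 - 60 minutes at room temperature; luminescence read.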
# Glioma ERSR ind – inducers of ER stress response in human glioma cells | U87-MG GRP78 promoter luciferase reporter, 16 h | Potency, µM, inactives show top-dose activation, hits mostly activators | 0.02% of 420,000 active; also: potency is read from the fitted curve at half-maximal effect; series mostly up to about 76 µM; % of control where 0% means no effect; nearly all actives have a fitted effect of over 35% in size
#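 ERSR induction read as luciferase luminescence (Bright-Glo, 10 min at room temperature) in stably transfected human U87-MG glioma cells exposed to compounds for 16 h, using GRP78 as sensor.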
# DRD3 antagonist – antagonists of human D3 dopamine receptor | P35462 | D3R cells, DiscoveRx beta-arrestin luminescence, antagonist mode; active compounds read low | max response, negative = inhibition, % | 2.5% of 360,000 active | AID 652054; in the data active = max response below about -50%; inconclusive = no clear call, values can overlap the other calls; also: % is scaled to controls: 0 for no effect and ±100 for the full control effect
#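 Cells expressing the human receptor were seeded at 1500 cells/well, incubated overnight at 37 degrees C in 5% CO2, then exposed to library compounds with dopamine controls for 90 minutes at 37 degrees C before luminescent detection.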
# Nrf2 activator – activators of Nrf2 (ARE) signaling; AREc32 ARE-luciferase reporter (MCF7-derived line), luminescence, 24 h; Potency, µM (top dose mostly 46.1 µM), without a hit: at the top dose activation, most hits filed as activators; 0.31% of 410,000 active; AID 624171; also: potency is read from the fitted curve at half-maximal effect; % of control where 0% means no effect; nearly all actives have a fitted effect of over 65% in size
#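 Nrf2 activation is followed as ARE-luciferase induction in the AREc32 line after one day of compound treatment; luminescence is read with Steady-Glo.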
# The depositor's hits bear a star; ? = inconclusive; · = no result given; ! = not active in a repeat. Unless noted, calls follow the shape of the dose curve; as a rule, active = well fitted curve in the direction sought with a large enough effect; inconclusive = small, poorly fitted or top-dose-only effect, or another doubt; inactive = no such curve, though single readings can be large; an effect the other way counts as inactive or inconclusive.
SMILES,DRD3 agonist,Glioma ERSR ind,DRD3 antagonist,Nrf2 activator
O=C(COC(=O)c1cccc(S(=O)(=O)N2CCc3ccccc32)c1)Nc1ncc(C(F)(F)F)cc1Cl,-2.0,-0.9%,-56.9*,2.7%
O=C(NN1C(=O)c2cc(Br)ccc2NC1c1cc(Br)cc(Br)c1O)c1ccncc1 (configuration not stated),-16.0,-4.0%,-66.2*,0.5%
CNC(=S)Nc1cccc(-c2cnc3ccccc3n2)c1,-12.1,1.6%,-73.7*,6.9%
OCCNc1c2ccccc2nc2c(F)c(F)c(F)c(F)c12,-19.6,-6.8%,-16.1,11.2µM*
O=C(NC(NC(=S)Nc1ccccc1C(=O)O)C(Cl)(Cl)Cl)c1cccc([N+](=O)[O-])c1 (configuration not stated),1.4,-1.6%,-79.4*,-0.3%
Cn1nnnc1SCC(=O)NNC(=O)c1ccc(F)cc1,-3.1,-2.8%,-56.6*,0.3%
CCN1CCC[C@H]1CNC(=O)c1c(O)c(Cl)cc(Cl)c1OC,-94.0,3.5%,-116.6*,0.2%
COc1cc(C=C2C(=O)C=CC2=O)ccc1O,-19.5,·,-135.8*,-3.6%
CC1(C)CC(C(=O)Nc2ccccc2)C(=O)O1 (configuration not stated),11.7,-2.2%,-5.8,0.3%
CCc1cccc(NC(=O)Cn2c(=O)n3nc(-c4cccc(F)c4)nc3c3ccccc32)c1,-6.1,-2.3%,·,5.62µM*
COc1ccc(-c2cccc3c2OC(CNC(=O)c2ccc4c(c2)OCO4)C3)nn1 (configuration not stated),·,2.1%,·,·
COc1cccc(CNC(=O)CSc2c3c(nc4ccc(Cl)cc24)CCCC3)c1OC,-4.4,-10.2%,·,12.6µM*
COc1cc(C=C(C#N)c2ccc([N+](=O)[O-])cc2)ccc1O,-17.4,9.6%,-51.7*,6.6%
OC(c1ccc2c(c1)CN(Cc1ccc3nsnc3c1)CCO2)C1CCCCC1 (configuration not stated),·,1.9%,·,·
CC(C)OCCCNC(=O)CCN1C(=O)COc2ccccc21,2.1,-3.2%,5.2,-0.5%
O=C(Nc1ccccc1)OCC1CCCN2CCCCC12 (configuration not stated),-14.3,-3.7%,-52.7*,-1.0%
CN1CCN(CC(O)COc2ccccc2)CC1 (configuration not stated),-0.1,-5.8%,6.2,-0.9%
Cc1c(F)cccc1Cn1cnc2c(cnn2C(C)(C)C)c1=O,·,-1.0%,·,·
COc1ccc(Cn2c(O)c(C=Nc3ccccc3)c3ccccc3c2=O)cc1,-5.0,-3.1%,-1.5,0.3%
COc1ccccc1CNC(=O)CSc1nc2nc(C)c(Cc3ccccc3C)c(C)n2n1,-3.5,-1.7%,·,2.8%
Cc1ccc(C)c(NC(=O)CCN2CCc3ccccc3C2)c1,-13.7,2.0%,-108.4*,2.7%
CCC1=C2CC[C@H]3C(=O)N(CC)C(=O)[C@H]3[C@H]2[C@@]2(Cc3ccccc3)C(=NCCOC)OC(=O)N2C1=O,-8.0,-3.8%,0.0,-0.5%
c1cc(-c2cc3cc4c(cc3cn2)OCO4)cs1,-4.1,-0.5%,-21.7,?
O=C(O)CCc1[nH]c2ccccc2c1Sc1ccccc1,-19.0,-5.4%,-67.0*,0.2%
CCN1C(=O)[C@@H]2[C@@H](c3ccc(-c4ccc(F)cc4)c(OC)c3)N3CCCC[C@@]3(C(=O)OC)[C@@H]2C1=O,32.8*,2.3%,38.0,0.1%
SMILES,DRD3 agonist,Glioma ERSR ind,DRD3 antagonist,Nrf2 activator
O=C(NCc1ccncc1)c1nc(-c2ccc(C(F)(F)F)cc2)no1,3.0,-3.2%,17.3,3.8%
O=C(NCC1Cc2cccc(-c3cncnc3)c2O1)C1CC1 (configuration not stated),·,-2.6%,·,·
O=C(NCC1CCCO1)c1cccc(F)c1 (configuration not stated),3.6,-4.1%,14.8,-0.7%
COc1cc(/C=N/N2CCCCC2)cc([N+](=O)[O-])c1O,-11.3,-3.2%,-65.1*,0.4%
COc1ccc(CN2C3CCCC2CC(NC(=O)/C=C/c2ccccc2)C3)cc1 (configuration not stated),-21.1,-2.3%,-110.7*,-0.2%
CCn1c(SCC(=O)Nc2ccccc2-c2ccccc2)nnc1-c1ccoc1C,-9.2,-5.5%,2.3,-0.5%
COC(=O)C1=C[C@@H](C(=O)OC)[C@@H]2C3=C(C(=O)C2(C)C)[C@H](c2ccccc2)[C@@H]2C(=O)N(c4ccccc4)C(=O)[C@@H]2[C@@H]3C1,·,-5.9%,·,·
CCCc1ccccc1OCCNS(=O)(=O)c1cc2c(cc1C)OCC(=O)N2,41.8*,-3.6%,4.1,2.4%
COc1ccc(C(=O)NCc2nnc(SC)n2-c2ccccc2C)c(OC)c1OC,·,-5.5%,·,·
Cc1ccc(N2CCN(C(=O)c3cn(C)c4ccc(S(=O)(=O)N(C)C)cc4c3=O)CC2C)cc1 (configuration not stated),-12.7,0.8%,·,-0.8%
CCn1c(SCC(=O)Nc2ccc(C(C)=O)cc2)nc2nc3c(cc2c1=O)CCCC3,30.3*,0.8%,44.1,2.8%
COc1ccc(-c2cc(C)no2)cc1S(=O)(=O)NCCCN1CCN(c2ccccc2)CC1,-0.2,-3.5%,-58.0*,2.6%
Cc1cc(C(=O)NCC2CCC3(CCN(Cc4ccc5ccccc5c4)CC3)O2)n(C)n1 (configuration not stated),·,-0.2%,·,·
CCCOc1ccc(-c2nnc(-c3ccncc3)o2)cc1,-4.1,3.1%,-70.9*,1.9%
CC1(C)Cc2ccccc2-c2nnc(-c3ccco3)n21,-6.4,0.5%,-51.9*,-0.3%
CNc1ccc(Br)cc(C(=O)/C=C/c2ccc(OC)cc2OC)c1=O,-11.5,7.6%,10.1,?
Cc1ccccc1CS(=O)(=O)c1nnc([C@H](CC(C)C)NC(=O)OC(C)(C)C)o1,-59.1,-12.5%,-65.9*,?
CCOC(=O)C1CCCN(C(=O)C2CCN(Cc3nc(-c4ccc(Cl)cc4)oc3C)CC2)C1 (configuration not stated),-15.6,-1.9%,-28.4,4.1%
O=C(NC1CC2CCCC(C1)N2Cc1ccccc1)c1ccc([N+](=O)[O-])cc1 (configuration not stated),-19.9,-2.0%,-88.6*,-1.0%
CCN1CCN(c2c(S(=O)(=O)c3ccc(C)c(C)c3)cnc3cc(OC)c(OC)cc23)CC1,-14.9,-3.0%,·,9.2%
